Laboratory results from PubChem BioAssay (Tox21).
Inconclusive results are not listed. Active and inactive are the calls of the source. Unless noted, calls follow the shape of the dose curve; as a rule, active = well fitted curve in the direction sought with a large enough effect in the repeat runs; inconclusive = weak or mixed curves; inactive = no such curve, though single readings can be large; an effect the other way counts as inactive or inconclusive.

How the values were obtained:
[1] = qHTS assay to identify small molecule antagonists of the thyroid receptor (TR) signaling pathway - cell viability counter screen (AID 743064); also: nearly all actives have a fitted effect of over 50% in size
In short: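 In rat pituitary GH3.TRE-Luc reporter cells co-exposed to compound and 1 nM T3 for 23.5 h, cytotoxicity was assessed with CellTiter-Fluor in the same wells, read by fluorescence.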

[2] = qHTS assay to identify small molecule antagonists of the thyroid receptor (TR) signaling pathway (AID 743065); also: series mostly up to about 70 µM; nearly all actives have a fitted effect of over 55% in size
In short: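 GH3.TRE-Luc rat pituitary cells carrying two TR response elements driving luciferase were plated for 4 h, given compound plus 1 nM T3 (final), and incubated 23.5 h at 37 C. ONE-Glo luminescence measured reporter inhibition; CellTiter-Fluor fluorescence tracked cytotoxicity.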

[3] = test system: thyroid hormone receptor (rat, GH3 cells); assay: qHTS assay to identify small molecule agonists of the thyroid receptor (TR) signaling pathway (AID 743066; calls by dose curve)
[4] = biological target: Estrogen receptor (Homo sapiens) (UniProt P03372); assay: qHTS assay to identify small molecule antagonists of the estrogen receptor alpha (ER-alpha) signaling pathway (AID 743069; active = well fitted curve in the direction sought with a large enough effect in the signal ratio in the repeat runs, not every such curve was filed as active; the % refers to the signal ratio)
Estrogen receptor (Homo sapiens), sequence (P03372 whole entry, looked up): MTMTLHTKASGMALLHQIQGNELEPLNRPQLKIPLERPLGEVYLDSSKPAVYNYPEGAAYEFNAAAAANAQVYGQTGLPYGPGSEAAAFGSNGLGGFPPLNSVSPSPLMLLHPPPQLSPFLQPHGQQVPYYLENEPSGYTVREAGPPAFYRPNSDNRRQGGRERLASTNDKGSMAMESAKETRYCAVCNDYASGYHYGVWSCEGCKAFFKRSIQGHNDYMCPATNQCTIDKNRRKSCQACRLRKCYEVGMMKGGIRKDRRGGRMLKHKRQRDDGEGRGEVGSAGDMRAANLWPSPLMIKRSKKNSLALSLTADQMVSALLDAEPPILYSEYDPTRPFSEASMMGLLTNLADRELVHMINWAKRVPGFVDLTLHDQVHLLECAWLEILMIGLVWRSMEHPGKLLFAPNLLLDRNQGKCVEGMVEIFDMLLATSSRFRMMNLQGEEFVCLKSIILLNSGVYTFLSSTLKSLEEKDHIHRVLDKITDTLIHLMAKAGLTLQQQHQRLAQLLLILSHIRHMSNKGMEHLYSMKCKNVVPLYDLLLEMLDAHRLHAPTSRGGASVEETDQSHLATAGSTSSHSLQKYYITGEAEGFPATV
In short: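 HEK293 cells stably carrying an ER-alpha-UAS-bla beta-lactamase reporter were pre-cultured overnight in 2% charcoal-stripped FBS medium. Test compounds in DMSO were added together with 17beta-estradiol for 18 hr at 37C. Read-out was fluorescence after 2 hr with LiveBLAzer B/G FRET substrate at room temperature.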

[5] = qHTS assay to identify small molecule antagonists of the estrogen receptor alpha (ER-alpha) signaling pathway - cell viability counter screen (AID 743074; calls by dose curve; also: nearly all actives have a fitted effect of over 45% in size)
[6] = biological target: Estrogen receptor (Homo sapiens) (UniProt P03372); assay: qHTS assay to identify small molecule agonists of the estrogen receptor alpha (ER-alpha) signaling pathway (AID 743075; calls by dose curve)
[7] = biological target: Estrogen receptor (Homo sapiens) (UniProt P03372); assay: qHTS assay to identify small molecule agonists of the estrogen receptor alpha (ER-alpha) signaling pathway using the BG1 cell line (AID 743079); also: nearly all actives have a fitted effect of over 20% in size
[8] = qHTS assay to identify small molecule antagonists of the estrogen receptor alpha (ER-alpha) signaling pathway using the BG1 cell line (AID 743080; calls by dose curve;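 also: BG1 cells stimulated with 17beta-estradiol alongside compound; series mostly up to about 70 µM; nearly all actives have a fitted effect of over 25% in size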)
In short: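 BG1-Luc-4E2 cells (endogenous full-length ER-alpha, 4xERE luciferase) hormone-starved 5 days in charcoal-stripped FBS, plated 4,000/well for 24 h, then compound plus 17beta-estradiol for 21.5 h at 37 C; ONE-Glo luminescence read.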

[9] = qHTS assay to identify small molecule antagonists of the estrogen receptor alpha (ER-alpha) signaling pathway using the BG1 cell line - cell viability counter screen (AID 743081);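 also: compound given together with 17beta-estradiol as the ER stimulus; series mostly up to about 70 µM; nearly all actives have a fitted effect of over 45% in size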
Aromatase (Homo sapiens) = Aromatase (Homo sapiens) (UniProt P11511); assay: qHTS assay to identify aromatase inhibitors (AID 743083); also: series mostly up to about 70 µM; nearly all actives have a fitted effect of over 55% in size
Aromatase (Homo sapiens), sequence (P11511 whole entry, looked up): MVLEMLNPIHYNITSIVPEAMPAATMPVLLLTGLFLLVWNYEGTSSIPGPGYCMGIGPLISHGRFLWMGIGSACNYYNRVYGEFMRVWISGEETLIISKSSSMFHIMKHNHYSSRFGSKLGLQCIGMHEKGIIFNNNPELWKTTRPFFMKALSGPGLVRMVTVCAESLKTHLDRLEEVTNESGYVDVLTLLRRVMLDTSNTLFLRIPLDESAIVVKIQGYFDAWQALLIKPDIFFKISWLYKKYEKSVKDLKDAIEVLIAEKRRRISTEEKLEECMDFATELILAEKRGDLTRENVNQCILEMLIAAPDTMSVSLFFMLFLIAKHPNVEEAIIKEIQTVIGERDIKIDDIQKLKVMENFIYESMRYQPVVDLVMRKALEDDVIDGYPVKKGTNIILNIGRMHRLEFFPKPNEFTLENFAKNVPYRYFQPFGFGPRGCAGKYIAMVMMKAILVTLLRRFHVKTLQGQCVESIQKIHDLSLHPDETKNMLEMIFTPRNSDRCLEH

[10] = qHTS assay to identify aromatase inhibitors - cell viability counter screen (AID 743084);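 also: cells stimulated with testosterone during compound exposure; nearly all actives have a fitted effect of over 55% in size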
[11] = qHTS assay to identify small molecule that activate the aryl hydrocarbon receptor (AhR) signaling pathway - cell viability counter screen (AID 743086);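 also: HepG2 liver cells carrying the AhR DRE luciferase reporter; series mostly up to about 70 µM; nearly all actives have a fitted effect of over 45% in size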
In short: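 HepG2-AhR-luc (HG2L7.5c1) cells, 4000/well, were preincubated 5 h at 37C, exposed to compound in qHTS format for 24 hr at 37C, then given CellTiter-Fluor for 30 min; viability was read as fluorescence in the reporter wells.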

[12] = qHTS assay to identify small molecule antagonists of the peroxisome proliferator-activated receptor gamma (PPARg) signaling pathway - cell viability counter screen (AID 743194); also: nearly all actives have a fitted effect of over 55% in size
In short: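 PPARg-UAS-bla HEK293H cells were plated, rested 5 h at 37 C, then treated with compounds plus rosiglitazone (50 nM final) for 17 h at 37 C; viability was then read by CellTiter-Glo luminescence after 30 min at room temperature.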

[13] = qHTS assay for small molecule agonists of the antioxidant response element (ARE) signaling pathway (AID 743202; active = well fitted activation curve with a large enough effect in the signal ratio in the repeat runs, not every such curve was filed as active; the % refers to the signal ratio)
In short: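 Read-out: LiveBLAzer B/G FRET substrate fluorescence after 2 h at room temperature, following 16 h compound treatment at 37 C of HepG2 cells carrying an ARE-driven beta-lactamase reporter.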

[14] = qHTS assay for small molecule agonists of the antioxidant response element (ARE) signaling pathway - cell viability counter screen (AID 743203; calls by dose curve; also: nearly all actives have a fitted effect of over 55% in size)
In short: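 Following 16 hrs of compound treatment at 37C, HepG2 cells with an ARE-controlled beta-lactamase gene were lysed with CellTiter-Glo. Luminescence was read after 30 min at room temperature.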

[15] = qHTS assay for small molecule activators of the heat shock response signaling pathway - cell viability counter screen (AID 743209); also: nearly all actives have a fitted effect of over 50% in size
In short: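 Readout: CellTiter-Glo luminescence, 30 min at room temperature. System: HSE-bla HeLa cells, 1500/well, plated overnight. Treatment: compounds in DMSO, 5 h at 37 C.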

[16] = qHTS assay for small molecule activators of the heat shock response signaling pathway (AID 743210; active = well fitted activation curve with a large enough effect in the signal ratio in the repeat runs, with a control signal flat, not every such curve was filed as active; the % refers to the signal ratio; also: series mostly up to about 63 µM)
In short: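 HSE-bla HeLa cells (beta-lactamase reporter under heat shock response elements) were exposed to compounds for 5 h at 37 C, then loaded with LiveBLAzer B/G FRET substrate for 2.5 h at room temperature before fluorescence reading.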

[17] = biological target: Aryl hydrocarbon receptor (Homo sapiens) (UniProt P35869); assay: qHTS assay to identify small molecule that activate the aryl hydrocarbon receptor (AhR) signaling pathway (AID 743085);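 also: HG2L7.5c1 human HepG2 liver cells with stably integrated DRE-driven firefly reporter; series mostly up to about 70 µM; nearly all actives have a fitted effect of over 15% in size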
Aryl hydrocarbon receptor (Homo sapiens), sequence (P35869 whole entry, looked up): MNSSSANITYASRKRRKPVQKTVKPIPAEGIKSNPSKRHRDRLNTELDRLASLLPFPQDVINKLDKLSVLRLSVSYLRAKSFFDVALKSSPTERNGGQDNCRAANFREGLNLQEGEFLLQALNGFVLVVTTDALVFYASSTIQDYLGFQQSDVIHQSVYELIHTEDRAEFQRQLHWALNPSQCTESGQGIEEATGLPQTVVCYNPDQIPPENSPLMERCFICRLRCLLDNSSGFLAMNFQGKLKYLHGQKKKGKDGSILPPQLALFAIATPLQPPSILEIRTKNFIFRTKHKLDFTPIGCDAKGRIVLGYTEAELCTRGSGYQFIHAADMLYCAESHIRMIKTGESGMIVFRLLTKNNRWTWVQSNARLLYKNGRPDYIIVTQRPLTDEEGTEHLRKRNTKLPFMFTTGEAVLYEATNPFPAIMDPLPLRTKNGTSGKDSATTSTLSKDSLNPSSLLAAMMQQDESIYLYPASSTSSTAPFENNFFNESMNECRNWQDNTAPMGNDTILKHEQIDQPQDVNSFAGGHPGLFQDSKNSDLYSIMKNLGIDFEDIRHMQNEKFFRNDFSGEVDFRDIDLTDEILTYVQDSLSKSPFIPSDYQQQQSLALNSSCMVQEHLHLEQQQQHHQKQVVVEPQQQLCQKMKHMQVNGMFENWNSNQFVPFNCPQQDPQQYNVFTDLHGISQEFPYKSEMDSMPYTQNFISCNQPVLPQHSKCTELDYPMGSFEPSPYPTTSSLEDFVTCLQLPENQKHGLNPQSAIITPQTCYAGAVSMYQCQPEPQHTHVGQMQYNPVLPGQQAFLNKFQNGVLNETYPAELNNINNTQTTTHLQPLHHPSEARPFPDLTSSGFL
In short: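 AhR agonist activity is inferred from enhanced light output of a DRE-controlled firefly luciferase reporter in HepG2 cells, measured with ONE-Glo following 24 h treatment at 37C.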

[18] = biological target: Peroxisome proliferator-activated receptor gamma (Homo sapiens) (UniProt P37231); assay: qHTS assay to identify small molecule agonists of the peroxisome proliferator-activated receptor gamma (PPARg) signaling pathway (AID 743094; active = well fitted activation curve with a large enough effect in the signal ratio in the repeat runs, not every such curve was filed as active; the % refers to the signal ratio)
Peroxisome proliferator-activated receptor gamma (Homo sapiens), sequence (P37231 whole entry, looked up): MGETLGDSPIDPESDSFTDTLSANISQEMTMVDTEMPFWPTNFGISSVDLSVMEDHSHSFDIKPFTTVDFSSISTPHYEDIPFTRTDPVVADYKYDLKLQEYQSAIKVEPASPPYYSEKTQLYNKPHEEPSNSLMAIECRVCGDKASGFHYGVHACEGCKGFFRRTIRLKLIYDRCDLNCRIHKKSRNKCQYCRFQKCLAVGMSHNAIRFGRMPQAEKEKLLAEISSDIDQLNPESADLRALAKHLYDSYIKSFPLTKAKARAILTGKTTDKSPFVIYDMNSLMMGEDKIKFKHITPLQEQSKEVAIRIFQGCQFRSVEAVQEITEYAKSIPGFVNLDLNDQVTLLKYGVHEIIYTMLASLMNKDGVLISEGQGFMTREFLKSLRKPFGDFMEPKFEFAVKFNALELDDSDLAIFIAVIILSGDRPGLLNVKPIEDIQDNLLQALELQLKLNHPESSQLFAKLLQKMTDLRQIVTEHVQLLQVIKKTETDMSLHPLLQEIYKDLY
In short: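 Compounds dissolved in DMSO were added to PPARg UAS-bla HEK293H cells for 17 h at 37C, and reporter expression was quantified by fluorescence intensity after 1 h with LiveBLAzer B/G FRET substrate.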

[19] = biological target: Peroxisome proliferator-activated receptor gamma (Homo sapiens) (UniProt P37231); assay: qHTS assay to identify small molecule antagonists of the peroxisome proliferator-activated receptor gamma (PPARg) signaling pathway (AID 743191; calls by dose curve; also: series mostly up to about 63 µM; nearly all actives have a fitted effect of over 30% in size)
In short: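 GeneBLAzer PPARg UAS-bla HEK293H cells carrying a UAS-driven beta-lactamase reporter were plated at 3000 cells/well, preincubated 5 h at 37C, then given compound for 17 h at 37C; LiveBLAzer B/G FRET substrate was read after 1 h at room temperature.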

Measured: Potency

C=C1CC[C@H]2C[C@@H]1C2(C)C
inactive: [1] | [2] | [3] | [4] | [5] | [6] | [7] | [8] | [9] | Aromatase (Homo sapiens) | [10] | [11] | [12] | [13] | [14] | [15] | [16]

N=C(N)c1ccc2cc(OC(=O)c3ccc(N=C(N)N)cc3)ccc2c1
inactive: [1] | [2] | [3] | [4] | [5] | [6] | [7] | [8] | [9] | Aromatase (Homo sapiens) | [10] | [17] | [11] | [18] | [12] | [15] | [16]

CCOC(=O)C(=O)OCC
inactive: [1] | [2] | [3] | [4] | [5] | [6] | [7] | [8] | [9] | Aromatase (Homo sapiens) | [11] | [19] | [12] | [13] | [14] | [15] | [16]

C=C(C)CS(=O)(=O)O
inactive: [1] | [2] | [3] | [4] | [5] | [6] | [7] | [8] | [9] | Aromatase (Homo sapiens) | [10] | [17] | [11] | [18] | [14] | [15] | [16]

Nc1cc(=O)[nH]c(N)n1
inactive: [1] | [2] | [3] | [4] | [5] | [6] | [7] | [8] | [9] | Aromatase (Homo sapiens) | [10] | [17] | [11] | [18] | [12] | [13] | [14] | [15] | [16]

CCSC(=O)N(CC(C)C)CC(C)C
inactive: [1] | [2] | [3] | [4] | [5] | [6] | [7] | [8] | [9] | Aromatase (Homo sapiens) | [10] | [17] | [11] | [18] | [12] | [13] | [14] | [15] | [16]

CO[Si](CCCOCC1CO1)(OC)OC (configuration not stated)
inactive: [1] | [2] | [3] | [4] | [5] | [6] | [7] | [8] | [9] | Aromatase (Homo sapiens) | [10] | [17] | [11] | [18] | [12] | [13] | [14] | [15] | [16]

FC1(F)C(F)(F)C(F)(F)C2(F)C(F)(F)C(F)(F)C(F)(F)C(F)(F)C2(F)C1(F)F (configuration not stated)
inactive: [1] | [2] | [3] | [4] | [5] | [6] | [7] | [8] | [9] | Aromatase (Homo sapiens) | [10] | [17] | [11] | [18] | [19] | [15] | [16]
